# Bioassay records: PubChem BioAssay, several laboratories
# Compounds with a hit are over-represented: about 3.7% of the library has one in this group of screens.
# Mtb UGM inh = M. tuberculosis UGM enzyme inhibitors, primary screen, biochemical, fluorescence polarization, single point. UDP-galactopyranose mutase (Mycobacterium tuberculosis (strain ATCC 25618 / H37Rv)), …. purified UGM, fluorescence polarization probe displacement. inhibition, % at 10 µM. 320,000 tested, 0.06% active. AID 504406, 2011; in the data active means inhibition above about 10%, passing the limit was not always enough
# Target sequence (P9WIQ1 whole entry, looked up): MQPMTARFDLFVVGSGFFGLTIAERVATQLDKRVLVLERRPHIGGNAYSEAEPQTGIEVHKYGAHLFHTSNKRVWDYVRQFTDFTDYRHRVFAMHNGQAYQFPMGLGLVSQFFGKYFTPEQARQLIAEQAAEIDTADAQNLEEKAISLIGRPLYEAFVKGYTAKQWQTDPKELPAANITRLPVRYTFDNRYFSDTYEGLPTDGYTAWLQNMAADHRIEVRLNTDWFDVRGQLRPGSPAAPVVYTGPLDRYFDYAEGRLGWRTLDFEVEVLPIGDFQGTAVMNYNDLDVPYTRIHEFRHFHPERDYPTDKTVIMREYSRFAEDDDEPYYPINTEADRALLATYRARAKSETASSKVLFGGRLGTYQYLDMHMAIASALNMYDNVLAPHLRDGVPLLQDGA
# GDH-TPI counter = GDH-TPI coupling enzyme inhibitors, primary screen, artefact control for M. tuberculosis FBA inhibitor project, biochemical, absorbance, full deck; GDH-TPI coupled enzyme counterscreen, NADH absorbance; inhibition, % at 4.8 µM; 360,000 tested, 1.2% active; AID 588335, 2011; in the data active means inhibition above about 30%;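 further: 0% = DMSO wells and 100% = wells lacking the enzyme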
# Mtb bLac sens = beta-lactam sensitization of Mtb H37Rv, H37Rv | M. tuberculosis H37Rv growth with meropenem, percent inhibition | inhibition, % at 25 µM | 330,000 tested, 0.27% active; call rule not given here;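 further: growth measured after seven days incubation then overnight dye step; 0% = bacteria only wells and 100% = bacteria with antibiotic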
# Rv3671c protease = Rv3671c serine protease inhibitors, primary screen, biochemical, fluorescence polarization, M. tuberculosis H37Rv | 320,000 tested, 0.048% active | inhibition, % at 5.96 µM | P9WHR9; in the data active means inhibition above about 38%;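 further: extracellular domain of Rv3671c used as enzyme; 0% = enzyme with DMSO and 100% = no enzyme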
# FadD28 binding = inhibitors of FadD28 bisubstrate probe binding, primary screen, biochemical, fluorescence polarization, single point; Mycobacterium tuberculosis FadD28 fatty-acid-AMP ligase; inhibition, % at 12.5 µM; 360,000 tested, 0.22% active; AID 588549, 2011; in the data active means inhibition above about 8.5%, passing the limit was not always enough
# Mtb FBA inh = Mtb FBA enzyme inhibitors, primary screen, biochemical, fluorescence, strain H37Rv; Fructose-bisphosphate aldolase (Mycobacterium tuberculosis (strain ATCC 25618 / H37Rv)), …; purified M. tuberculosis FBA, fluorescence read-out; inhibition, % at 1 µM; 360,000 tested, 2.3% active; in the data active means inhibition above about 27%;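 further: 0% = vehicle and 100% = reference inhibitor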
# Active calls of the source: *; u = inconclusive; x = no result shown; + = active, no number.
SMILES,Mtb UGM inh,GDH-TPI counter,Mtb bLac sens,Rv3671c protease,FadD28 binding,Mtb FBA inh
COC(=O)COc1ccc2cc(-c3ccccc3)c(=O)oc2c1,-1,38*,100,2,-2,+
O=C(O)C(CCc1ccccc1)N1C(=O)c2ccccc2C1=O (stereo not drawn),x,3,x,x,-3,0
CCCc1cc(NCCN(C)C)n2c(nc3ccccc32)c1C#N,0,12,-3,1,-3,162*
CN(C)CCCn1c2c(c(SCC(=O)Nc3ccc4c(c3)OCCO4)nc1=O)CCCC2,x,2,x,x,-1,-1
CC(C)OC(=O)c1c(N)n(CC2CCCO2)c2nc3ccccc3nc12 (stereo not drawn),3,9,3,-15,-5,190*
NC(=O)c1sc2nc(-c3ccccc3)ccc2c1N,1,-2,0,-1,-4,0
CCOC(=O)c1ccc(NC(=O)CC2S/C(=N/N=C/c3c[nH]c4ccccc34)NC2=O)cc1 (stereo not drawn),-1,32*,6,-18,-4,-3
S=C(NN=Cc1ccc2c(c1)OCO2)NN=Cc1ccc2c(c1)OCO2,x,62*,x,x,-1,1
Cc1ccc(NC(=O)C(=O)NCc2ccc(/C=C(/C#N)C(=O)NCc3cccnc3)o2)cc1C,-1,34*,-2,4,-1,0
Cc1nn(-c2ccccc2)c(N)c1N=Nc1ccccc1,0,13,21,-8,2,-4
Cc1ccc2c(CN3CCCCC3)cc(=O)oc2c1,0,6,3,-5,0,3
FC(F)(F)c1nc2nc(Cl)c(Cl)nc2[nH]1,x,26,x,x,-1,5
CC1CCCN(C(=O)COC(=O)Cc2c(F)cccc2Cl)C1 (stereo not drawn),2,-1,-4,1,1,2
NC(=O)N=Nc1c(O)[nH]c2ccc([N+](=O)[O-])cc12,4,31*,-6,-4,0,-3
COC(=O)C1=CN(CCCN2CCCC2=O)C=C(C(=O)OC)C1c1cccs1,0,7,-3,3,-1,21
COc1ccc(C2=CC3=C(Br)C(=O)C(C)(OC(=O)C4CCCC4)C(=O)C3=CO2)cc1 (stereo not drawn),-3,17,-2,-2,11*,-1
COc1ccc(OC)c(NC(=O)CNC(=O)Cn2cnc3sc(C)cc3c2=O)c1,0,0,-3,-14,-1,1
CC(C)(C)c1ccc(-c2nc(C#N)c(NCc3cccnc3)o2)cc1,0,12,97,3,-2,13
COc1ccc(CC(=O)Nc2ccc(F)c(Cl)c2)cc1S(=O)(=O)N1CCOCC1,0,5,2,7,-3,0
CCC1(CC)Cc2ccccc2-c2nc(NCCO)[nH]c(=O)c21,2,20,15,-7,-4,168*
Cc1nnc(SCC(=O)NC2CCCCC2)n1-c1ccccc1,x,-2,x,x,0,0
CSC1=NSC2=NC(=O)/C(=C/c3coc4ccc(O)cc4c3=O)C(=N)N12,-3,7,6,-14,12*,13
CCC(C)[C@H](NC(=O)C1CC(=O)N(c2ccc3c(c2)OCCO3)C1)C(=O)NC1CCCC1 (stereo partly drawn),0,-11,2,0,-5,2
CCOC(=O)c1cn2nc(Oc3cccc(C(F)(F)F)c3)ccc2n1,1,5,-3,3,-1,66*
COc1ccccc1OCCn1cc(/C=N/NC(=O)c2ccncc2)c2ccccc21,-2,54*,98,3,-2,-1
SMILES,Mtb UGM inh,GDH-TPI counter,Mtb bLac sens,Rv3671c protease,FadD28 binding,Mtb FBA inh
O=C(OCc1cn([C@H]2C[C@H](c3ccc(Cl)cc3)N(C(=O)c3cccs3)C[C@@H]2O)nn1)c1ccccc1,x,4,x,x,-1,0
Cc1noc(NS(=O)(=O)c2ccc(NC(=O)/C=C/c3ccccc3)cc2)c1C,0,8,42,6,0,-1
CCOC(=O)C1Nc2ccccc2C2c3ccccc3CC12 (stereo not drawn),3,11,47,4,-6,33*
c1ccc(-c2nc3c4ccccc4ccn3c2CN2CCOCC2)cc1,0,3,0,-2,-4,6
Oc1cccc(Nc2ncnc3ccccc23)c1,-2,11,2,-9,0,1
CCCC(NC(=O)COc1cc2c(c3oc(=O)c(C)c(C)c13)CCC(C)(C)O2)C(=O)O (stereo not drawn),0,17,6,4,-3,+
Cc1onc(-c2ccccc2Cl)c1C(=O)N1CCN(c2ccc(F)cc2)CC1,5,-3,-2,-3,x,-3
CCOC(=O)COc1nc(-c2ccc(Cl)cc2)cc(-c2ccco2)c1C#N,-3,-2,x,0,-4,-1
CSc1nc(NCC(C)O)c2c3c(sc2n1)CN(C)CC3 (stereo not drawn),-2,8,-7,1,-2,113*
Cc1cc(=O)n2ccccc2c1C#N,0,25,-9,2,-1,+
CN1CCc2c(C#N)c(N3CCCCC3)nc(NCc3ccccc3)c2C1,-1,8,-9,3,1,5
CC[C@@H](NC(=O)[C@@H](Cc1ccccc1)NC(=O)CC[C@H]1O[C@@H](n2ccc(=O)[nH]c2=O)[C@H](O)[C@@H]1O)c1ccccc1,x,x,x,x,-4,-2
COCCn1c(=NC(=O)CSCC(=O)NC2CCCCC2)sc2cc(OC)ccc21,-1,42*,11,-14,-1,-2
O=C(COc1ccc2cc(-c3ccccc3)c(=O)oc2c1)NCC1CCC(C(=O)O)CC1 (stereo not drawn),-1,49*,2,0,0,+
C=CCn1c(=O)c2c(nc(-c3ccc(S(=O)(=O)O)cc3)n2C)n(C)c1=O,-2,3,2,2,-3,+
COc1ccc(C2=CC(c3ccc(C)cc3)n3nnnc3N2)cc1 (stereo not drawn),-1,25,15,-3,-1,21
COc1ccc(OC)c(NC(=O)c2c(NC(=O)CCC(=O)O)sc3c2CCCCC3)c1,0,6,5,3,2,1
CN1CCN(C(=O)c2cc3c(=O)n4ccccc4nc3s2)CC1,-4,10,-4,-14,-4,+
Cc1ccc(S(=O)(=O)Nc2ccc(-c3nc4ccc(C)cc4s3)cc2)cc1,1,10,-4,-13,-1,183*
COc1ccc2c(c1)[C@H]1[C@H](CO2)[C@H](c2ccccc2)[C@]2(C)C(=O)N[C@@H](C)C(=O)N12,-3,x,-6,2,x,x
COc1cc(/C=N/NC(=O)c2ccc3c(c2)OCCO3)c(Br)c(Br)c1O,-1,37*,6,-1,2,-1
N#C/C(=C\c1cc2c(cc1Br)OCO2)c1ccc(C(=O)O)cc1,6,31*,0,6,-2,0
CCc1cc(=O)oc2c(C)c(O[C@@H]3O[C@H](CO)[C@@H](O)[C@H](O)[C@H]3O)ccc12,-2,20,u,4,-3,5
CCN(Cc1ccc(Br)s1)C(=O)CSc1nnc(C2CC2)n1C1CC1,x,8,x,x,-2,1
